This note sets out measurements from PubChem BioAssay AID624296 (National Center for Advancing Translational Sciences (NCATS), 2012).

Out of some 350,000 compounds screened, about 9,900 (2.8%) were called active. Inconclusive results (about 15%) are left out. Only a selection was taken, and actives are over-represented in it overall. Values without a mark were called inactive. Calls come from the whole dose curve; as a rule, active = well fitted activation curve with a large enough effect; inconclusive = small, poorly fitted or top-dose-only effect; inactive = no such curve, though single readings can be large or run the other way.
Potency is the fitted concentration of half-maximal effect.

A short description of this experiment: A quantitative high throughput screen for small molecules that induce DNA re-replication in MCF 10a normal breast cells. For activity, positive = re-replication: % of control where 0% means no effect. Note: nearly all actives have a fitted effect of over 50% in size. The note with it: MCF 10A DNA re-replication, Hoechst nuclear intensity, 48 h; series mostly up to 46.1 µM; activity, positive = re-replication: at the top concentration. An excerpt: H Molecular Libraries Probe Production Network [MLPCN]
NIH Chemical Genomics Center [NCGC]
Assay Provider: Melvin DePamphilis, NICHD, NIH
Eukaryotic cells normally restrict genome duplication to once per cell division. When this process is aberrant, DNA re-replication occurs when cells reinitiate DNA replication before the first round of replication is complete. DNA re-replication induces the DNA damage response, arrests cell proliferation, and triggers apoptosis. The cell cycle components cyclin A, Cdt-1, Cdc6 and geminin are critical regulators of this process and their misregulation results in DNA re-replication in normal and cancer cells. To identify compounds that induce re-replication in normal cells, an image-based assay was used to measure DNA content of nuclei, as detected by the fluorescent DNA binding dye, Hoechst. Cell nuclei were imaged by a fluorescence scanning plate imager and compounds that induce DNA re-replication were identified by the increase of nuclei with elevated fluorescence intensity
For screening, 250 cells in 5 uL/well were dispensed into black clear 1536-well plates (Aurora) using a solenoid-based dispenser. Following transfer of 23 nL compound or DMSO vehicle by a pin tool, the plates were incubated 48 hr at 37 C and 5% CO2. After addition of 1 uL/well Hoescht stain, the plates were incubated 40 min at 37 C, 5% CO2 and total intensity of fluorescent objects (nuclei) were enumerated by an Acumen Explorer Ex3 (TTP LabTech) fluorescence scanning plate imager (405 nm excitation, 500-530 nm emission).
Keywords: NIH Roadmap, MLPCN, MLI, MLSMR, qHTS, NCGC, DNA replication, cancer
On to `Cc1cnc(NC(=O)c2ccc(Cl)nc2)s1`, for which the “activity, positive = re-replication” value is 0.739%.

In the case of `CCN(/N=C/c1ccc(N(C)C)cc1)c1nc2ccccc2[nH]1`, the Potency was 5.8 µM (active).

For `Cc1noc(C)c1C(=O)OC(C)C(=O)Nc1ccc2c(c1)OCO2` (stereo unspecified), the “activity, positive = re-replication” value is -1.99%. As for `COc1cccc(C(=O)NNC(=O)/C=C/c2ccccc2)c1`, the “activity, positive = re-replication” value was 3.32%. As to `CC(=O)Nc1ccc(C(=O)/C=C/c2ccc[nH]2)cc1`, the “activity, positive = re-replication” value is 14.4%. As to `CC[C@]1(C(=O)OC)[C@H]2C(=O)N(C)C(=O)[C@H]2[C@H]2CN(C)C(=NCc3ccccc3)N21`, the “activity, positive = re-replication” value was -7.09%.

On to `COc1ccc(-c2n[nH]c(C)c2-c2ccc(OC)c(OC)c2)c(O)c1`, for which the Potency is 16.4 µM (active). Turning to `CCN(c1ccccc1)S(=O)(=O)c1ccc(C(=O)Nc2ccccc2OC)cc1`, the “activity, positive = re-replication” value was -9.03%. On the same count and under the same terms, next, `CCCCCCC(=O)Nc1nc(C)c(-c2csc(Nc3cc(Cl)ccc3OC)n2)s1`: 11.8%; `COc1ccccc1N1CC(O)=C(c2nc3ccccc3s2)C1=N`: -0.695%. As to `N#Cc1cccc(NC(=O)COC(=O)c2ccccc2C(=O)c2ccc(Cl)c([N+](=O)[O-])c2)c1`, the Potency was 2.91 µM (active).

On to `Cc1ccc(C(C)C)cc1OCCN1CCCC1`, for which the “activity, positive = re-replication” value is 16%. In the case of `C=CCSc1nc2ccccc2[nH]1`, the “activity, positive = re-replication” value was 10.6%.

For the molecule `O=S(=O)(c1cccs1)N1CCN(CCOc2ccccc2)CC1`, the “activity, positive = re-replication” value was 0.979%.

As for `O=C(Nc1sc2c(c1C(=O)O)CCC2)c1ccccc1F`, the “activity, positive = re-replication” value was 0.128%. As for `CCOC(=O)c1sc(NC(=O)CSc2ncccn2)c(C#N)c1C`, the Potency is 14.6 µM (active). For `COc1ccccc1N1N=C(c2cccs2)CC1c1ccccc1` (stereo unspecified), the “activity, positive = re-replication” value was 16.3%. The same measure, in the same setting: under `Cc1ccccc1NC(=O)CSC(=O)c1ccccc1` stands 17.3%.

On to `O=C(NNC(=O)c1ccc(-n2cncn2)c([N+](=O)[O-])c1)c1ccccc1`, for which the “activity, positive = re-replication” value is -2.5%. Still for that read-out and setting: next, `CNC(=S)NNC(=O)c1oc2nc(-c3ccccc3)cc(-c3ccco3)c2c1N`: 21.2%.

For the molecule `O=c1[nH]c(NCCO)nnc1Cc1ccc(Cl)cc1`, the “activity, positive = re-replication” value was -14.8%. Turning to `COc1ccc(Cn2c(=S)[nH]c3cc(C(=O)NCCCN4CCOCC4)ccc3c2=O)cc1`, the “activity, positive = re-replication” value is 14.2%. On the same count and under the same terms, next, `O=C(CN1C(=O)NC2(CCCCCC2)C1=O)Nc1ccc([N+](=O)[O-])cc1`: 2.08%. As to `CC(=O)NC(CC(=O)Nc1ccc(S(=O)(=O)N2CCOCC2)cc1)c1ccccc1` (stereo unspecified), the “activity, positive = re-replication” value is 0.442%. Turning to `CCCCc1ccc(NC(=O)CN2C(=O)NC(Cc3ccccc3)C2=O)cc1` (stereo unspecified), the “activity, positive = re-replication” value is -5.5%.

Turning to `COc1ccc(OC)c(Nc2nc(-c3ccc(O)c(O)c3)cs2)c1`, the Potency is 8.2 µM (active).

`COC(=O)c1cnc(Nc2cc(C)ccc2OC)c2ccccc12`: the “activity, positive = re-replication” value was 14.9%. As for `CCCN=C1N(C)C[C@@H]2[C@@H]3C(=O)N(Cc4ccccc4)C(=O)[C@@H]3[C@](C)(C(=O)OC)N12`, the “activity, positive = re-replication” value was 1.39%. In the case of `CCCCn1nc(C(=O)Nc2cccc(C(=O)NC3CC3)c2)c2ccccc2c1=O`, the “activity, positive = re-replication” value is 0.136%. Turning to `O=C1Nc2c(Br)cc(Br)cc2C1(O)N1CCOCC1` (stereo unspecified), the Potency is 8.2 µM (active). Regarding `CCC1(CC)NC(=O)N(CC(=O)OCC(=O)c2cc(C)c(C)cc2C)C1=O`, the “activity, positive = re-replication” value is 3.4%. Turning to `CC(NC(=O)CN(C)S(=O)(=O)c1ccc(F)cc1)C1CC2CCC1C2` (stereo unspecified), the “activity, positive = re-replication” value is 5.27%.

In the case of `Cc1ccc2cc(/C=N/NC(=O)[C@@H]3CCCN3)c(Cl)nc2c1`, the “activity, positive = re-replication” value was 5.15%. The same measure, in the same setting: under `OC(c1nc2ccccc2[nH]1)C(O)C(O)C(O)c1nc2ccccc2[nH]1` (stereo unspecified) stands -6.71%.

Turning to `O=C(CSc1nnc(-c2ccncc2)o1)Nc1cccc(Cl)c1`, the “activity, positive = re-replication” value is -3.65%. With `O=C(NCc1ccccc1)C1=C[C@@H](c2ccccc2)C[C@@H](OCCCCO)O1`, the Potency was 16.4 µM (active).

In the case of `Cn1cc(C2OC(=O)c3ccccc32)c2ccccc21` (stereo unspecified), the “activity, positive = re-replication” value was 74.6%.

Regarding `CCN1CCC2(CC1)N=C(c1ccc(F)cc1)C(=S)N2C(=O)c1ccc(C)cc1`, the Potency was 13 µM (active). As for `Cc1[nH]c2ccccc2c1SCC(=O)Nc1nccs1`, the Potency is 0.651 µM (active).

Turning to `Cc1cc(C(=O)OCC(=O)NCc2ccco2)c(C)n1-c1ccccc1`, the Potency is 6.31 µM (active). For `COCC(=O)Nc1ccc(Br)cc1`, the “activity, positive = re-replication” value is -6.21%. Regarding `CCN(CC)S(=O)(=O)c1ccc(N2CCOCC2)c(NC(=O)C(C)Oc2ccc(F)cc2)c1` (stereo unspecified), the “activity, positive = re-replication” value was 0.635%. As to `COc1ccc(CCN2CC(C(=O)OCC(=O)NCc3ccccc3Cl)CC2=O)cc1OC` (stereo unspecified), the “activity, positive = re-replication” value was 9.97%. `CCc1nnc(NC(=O)c2sc3nc(C)cc(COC)c3c2N)s1`: the “activity, positive = re-replication” value was 12.4%. Still for that read-out and setting: next, `Cc1cccc(NC(=O)CN2CCN(C(=O)C3CCN(C(=O)/C=C/c4ccccc4)CC3)CC2)c1C`: 2.04%. Turning to `COc1ccc(-c2csc(Nc3ccccn3)n2)cc1`, the “activity, positive = re-replication” value was 0.252%. For the molecule `CCCC1=Nc2cc(C(=O)NCc3ccco3)ccc2Sc2ccccc21`, the Potency is 8.2 µM (active).

Consider `O=C1CC2(CCCC2)C(=O)N1CN1CCN(S(=O)(=O)c2ccc(F)cc2F)CC1`, for which the “activity, positive = re-replication” value is 15.1%. For `CNN/C(N=Cc1ccc([N+](=O)[O-])s1)=N\S(=O)(=O)c1cc(C)c(Cl)cc1SCc1ccccc1`, the “activity, positive = re-replication” value is -0.609%.

On to `COc1cccc(/C(C)=N/Nc2ncc(Cl)cc2Cl)c1`, for which the “activity, positive = re-replication” value is 10.2%. Consider `CCC1(C)Cc2c(sc3nc4n(c(=O)c23)CCCS4)CO1` (stereo unspecified), for which the “activity, positive = re-replication” value is 9.25%.
